# Screens: PubChem BioAssay, The Scripps Research Institute Molecular Screening Center
# FBW7 activator – activators of human E3 ligase FBW7. Q969H0. AlphaScreen FBW7–phospho-cyclin E peptide binding, activator screen. normalized activity (activation), % at 26.1 µM. actives 0.13% (n = 650,000); in the data active = normalized activity above about 1.9%;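 also: purified mutant Fbw7 with reduced substrate affinity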
# GPR151 ag – activates the human receptor GPR151; actives 1% (n = 650,000); Q8TDV0; PathHunter beta-arrestin GPR151 cells, luminescence; activation, % at 11.2 µM; AID 1508602; in the data active = activation above about 4.9%;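 also: 0% = median of compound wells and 100% = cells with positive control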
# TEAD-YAP inh – TEAD-YAP interaction inhibition; HEK-TIYL cells, TEAD-Gal4/YAP UAS-luciferase luminescence; inhibition, % at 9.12 µM; actives 1.4% (n = 640,000); AID 1259422; in the data active = inhibition above about 32%;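 also: 0% = median of test compound wells and 100% = reference inhibitor wells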
# MITF inh – human MITF inhibition, primary screen. inhibition, % at 2.6 µM. AID 1259374. AlphaScreen MITF homodimerization, bead proximity signal. actives 0.91% (n = 650,000). O75030; in the data active = inhibition above about 50%;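 also: 0% = vehicle wells with protein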
# Target sequence (O75030 whole entry, looked up): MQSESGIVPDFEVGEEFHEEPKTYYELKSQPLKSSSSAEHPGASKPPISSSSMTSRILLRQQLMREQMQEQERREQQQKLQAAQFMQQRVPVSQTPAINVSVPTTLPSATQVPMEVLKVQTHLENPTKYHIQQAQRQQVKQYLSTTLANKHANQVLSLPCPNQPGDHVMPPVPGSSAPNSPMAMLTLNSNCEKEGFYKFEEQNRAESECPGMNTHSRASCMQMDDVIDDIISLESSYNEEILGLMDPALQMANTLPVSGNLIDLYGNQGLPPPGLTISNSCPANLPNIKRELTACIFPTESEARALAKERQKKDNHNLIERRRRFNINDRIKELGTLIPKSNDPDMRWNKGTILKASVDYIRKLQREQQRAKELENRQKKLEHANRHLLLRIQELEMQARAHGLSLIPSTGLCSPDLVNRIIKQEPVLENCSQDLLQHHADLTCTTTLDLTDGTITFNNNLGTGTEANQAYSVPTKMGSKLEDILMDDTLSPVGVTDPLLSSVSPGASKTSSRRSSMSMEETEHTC
# GPR151 conf act – confirmation of human GPR151 activators; shares compounds with GPR151 ag; GPR151 PathHunter beta-arrestin cells, luminescence, 90 min; % of EA-reagent control over plate median; activation, % at 11.2 µM; 6,700 tested, under 10 active; AID 1508609;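 active = mean percent activation across replicates above the confirmation screen cutoff of 4.91%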
# GPR119 ag – GPR119 activation, counter-screen for GPR151 activators. shares compounds with GPR151 ag. GPR119 PathHunter beta-arrestin cells, luminescence, 90 min; 0 = compound-well median, 100 = enzyme-acceptor control. activation, % at 11.2 µM. actives 0.3% (n = 6,700). AID 1508611;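 active = mean percent activation in the counterscreen above 29.09%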;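 also: counterscreen on off-target GPR119 to flag nonselective hits from the GPR151 activator screen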
# * hit, by the source's call; x = no result given. Rows were chosen to be rich in hits. Some 3.5% of all compounds tested hit in one or more screens of this group.
SMILES,FBW7 activator,GPR151 ag,TEAD-YAP inh,MITF inh,GPR151 conf act,GPR119 ag
COc1ccc2c(c1)O[C@H](c1ccc3c(c1)OCO3)C(OC(=O)N[C@H]1CCCc3ccccc31)C2=O (some centres not stated),0,5.3*,x,-21,0,5
Cc1cc(C)n(NC(=O)c2cc(-c3ccc(F)cc3)nc3ccccc23)c(=O)c1C#N,1,1,-2,7,x,x
Cc1cc(C(=O)Nc2ccc(F)cc2F)ccc1[N+](=O)[O-],0,5.2*,-40,16,0,-5
COCCn1c(C)cc(/C=C2\C(=O)NC(=S)N(c3ccc(F)cc3)C2=O)c1C,0,0,-5,-12,x,x
O=C(c1ccc2cncc(-c3cc4ccccc4o3)c2n1)N1CCOCC1,-1,1,23,18,x,x
CCOc1ccc(NSc2ccccc2[N+](=O)[O-])cc1,0,-1,5,22,x,x
CC1(C2CCN(C(=O)C(=O)c3ccccc3)CC2)NC(=O)N(C2Cc3ccccc3C2)C1=O (configuration not stated),0,5.2*,1,-9,0,5
C/C(=N\NC(=O)CNC(=O)c1ccco1)c1cc(O)ccc1O,0,0,7,1,x,x
COC(=O)C1=C(C)NC(SCC(=O)Nc2ccc(C)cc2C)=C(C#N)C1c1ccccc1Cl (configuration not stated),0,0,8,-10,x,x
Cc1sc2nc(C3CC3)n(C3CCN(C(=O)c4ccccn4)CC3)c(=O)c2c1C,0,6.5*,-31,-13,1,3
COc1ccc(CNC(=O)c2c(C)nc3c(C)cccn23)cc1OC,0,5.1*,25,16,0,5
CCCC1=C(C(=O)OCC)C(c2ccccc2[N+](=O)[O-])n2ncnc2N1 (configuration not stated),0,0,4,-5,x,x
COc1ccc(NC(=O)C2CC23CCN(C(=O)c2ccccc2OC)CC3)cc1Cl (configuration not stated),0,3,-2,-20,x,x
Cc1cc(C)c2c(c1)CC(C)(C)C(=O)C2=O,0,0,3,6,x,x
COc1cc(/C=N/c2sc3c(c2C#N)CCC3)ccc1OCC(=O)O,0,0,12,3,x,x
CSc1ccccc1C(=O)Nc1nc(-c2ccc(C#N)cc2)cs1,0,3,-2,-7,x,x
COCCN(C(=O)c1ccno1)c1nnc(C2CCOC2)s1 (configuration not stated),0,1,-1,12,x,x
Cc1ccc(Nc2c(-c3ccc(N4CCOCC4)cc3)nc3c[n+](CC(N)=O)ccn23)cc1,0,5.1*,-11,15,0,1
Nc1nc(SCC(=O)NCc2ccccc2)[nH]c(=O)c1-c1ccccc1,0,6.8*,8,3,0,0
CC(C)C(=O)Nc1ccc(C(=O)Oc2ccccc2)c(O)c1,0,1,-27,15,x,x
COc1ccccc1Cn1nccc1N,0,2,2,8,x,x
Cc1ccc(N2C(=O)C3CC=CC(C)C3C2=O)cc1F (configuration not stated),0,-2,6,0,x,x
CCc1ccc(NC(=O)CSc2nc3ccccc3c(=O)n2CCc2ccccc2)cc1,0,5.8*,-2,-6,-1,-12
O=C1OC(/C=C/c2cccc(Cl)c2Cl)=NC/1=C\c1ccccc1C(F)(F)F,0,5.8*,2,-1,-1,-3
COc1cc(/C=N\NC(=O)COc2ccc(C)cc2C)cc(OC)c1O,0,0,-8,6,x,x
SMILES,FBW7 activator,GPR151 ag,TEAD-YAP inh,MITF inh,GPR151 conf act,GPR119 ag
O=c1[nH]c(N2CCCC2)nc2c1CCN(Cc1cccc3nccnc13)C2,0,-1,4,12,x,x
COc1ccc(CCNC(=O)CN2N=C(c3ccc(C)cc3)CCC2=O)cc1OC,0,6.7*,-7,-6,1,-2
Cc1ccc(-c2c(Nc3ccc(Cl)cc3)c(=O)c2=O)cc1,0,5.0*,-3,3,2,8
COc1ccccc1N=Cc1c(O)n(-c2ccccc2C)c(=O)[nH]c1=O,0,6.0*,-3,22,1,9
C=CCN(CC=C)C(=O)CN1C(=O)NC(c2ccc(C)cc2)(c2ccc(C)cc2)C1=O,0,0,-2,-2,x,x
CCC(=O)Nc1nn2c(CC(C)C)nnc2s1,0,5.0*,6,-13,0,-6
Cc1ccc(N(CC(=O)Nc2ccc(Cl)cc2C)S(C)(=O)=O)cc1,0,-1,-1,6,x,x
CCCCC(C(=O)OC)N1C(=O)c2cc(Cl)c(Cl)cc2C1=O (configuration not stated),0,7.6*,-1,-2,0,5
Cc1nccn1CCNC(=O)c1ccc(F)c(F)c1,0,9.9*,8,-5,0,-9
CC(C)CCOc1ccc(-c2nn(-c3ccccc3)cc2/C=c2\sc3nc(-c4cccs4)nn3c2=O)cc1,0,7.0*,-3,28,-1,14
Oc1ccc(CCNc2nc(NC3CCN(Cc4ccccc4)CC3)nc3c2ncn3-c2ccsc2)cc1,0,5.6*,25,2,0,9
NC(=O)C1CCCc2c1[nH]c1ccc(Br)cc21 (configuration not stated),0,0,4,9,x,x
CCc1ccc(N2C(=O)C(Cl)=C(Nc3ccc(C(=O)N4CCCC4)cc3)C2=O)cc1,0,5.2*,18,8,0,-5
Cc1ccc(C(C[N+](=O)[O-])c2c(-c3ccccc3)n(O)c3ccccc23)cc1 (configuration not stated),0,1,2,2,x,x
CC1(C)CC(=O)C2=C(C1)OC(c1cc([N+](=O)[O-])ccc1O)C(C#N)=C2N (configuration not stated),0,-1,0,15,x,x
CC(C)C(=O)NCC1CCC2(CCN(Cc3cccc4ccccc34)CC2)O1 (configuration not stated),0,0,5,13,x,x
NC(CCCCNC(=O)c1ccccc1)C(=O)O (configuration not stated),0,5.0*,5,7,-1,-10
CC1CN(CN2C(=O)/C(=C\c3ccc4c(c3)OCO4)NC2=S)CC(C)O1 (configuration not stated),0,-1,-3,13,x,x
CCCNC(=O)C1CCN(C(=O)c2cnn(-c3ccccc3)c2-n2cccc2)CC1,0,0,-1,-9,x,x
COc1c(Cl)cc(Cl)cc1C(=O)Nc1ccc(-c2nn3c(C)nnc3s2)cc1,1,5.0*,2,2,0,4
O=C(Cc1n[nH]c(=O)c2ccccc12)Nc1ccccn1,0,5.4*,0,7,0,-7
O=C(NCc1cccs1)Nc1ccccc1Cl,0,6.2*,-24,25,0,1
Cc1ncn(-c2ccc(Nc3nccc(-c4cc(C#N)cc(N5CCCC5)c4)n3)cc2)n1,0,-1,-6,2,x,x
O=C(CNC1CCCCCC1)Nc1ccccc1N1CCOCC1,0,1,4,27,x,x
Cn1c(=O)[nH]c(NCCc2ccccc2)c(N=O)c1=O,-1,1,6,9,x,x
